In PubChem BioAssay (NCI):
Compounds without any hit were thinned out: in the full panel of roughly 79,000, 15% have a hit. Unmarked numbers belong to inactive results. Rule as the data show it: active = growth inhibition above about 70%; inactive = the rest.

Experiment: NCI Yeast Anticancer Drug Screen. Data for the rad50 strain (AID 155);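 also: 0% = growth of vehicle-only cultures of the same strain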
Conditions: S. cerevisiae rad50 strain growth inhibition; at 50.0 µM; stronger effect = higher value
Method in brief: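 Vehicle-treated cultures provide the reference for the growth inhibition reported for compound-exposed, repair-deficient yeast.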

SMILES	growth inhibition [%]
C[N+]1(C)CCOC(O)(c2ccccc2)C1 (stereo not given)	-29.6
O=C(CCc1n[nH]c(=S)o1)Nc1ccccc1	18.4
COc1ccc(/C=C\c2cccc(Cl)c2)cc1	21.6
N#CSCc1c(Cl)c(Cl)c(CSC#N)c(Cl)c1Cl	-13.8
Nc1ncnc2c1ccn2C1OC2COP(=O)(O)OC2C1O (stereo not given)	-12.6
CCc1ccc(/C(C#N)=C/c2cccc3ccccc23)cc1	2.45
CCOC(=O)c1c(O)nc2sc3ccccc3n2c1=O	19
COC(=O)C(CCc1ccc([N+](=O)[O-])cc1)(CCc1ccc([N+](=O)[O-])cc1)C(C)=O	5.9
O=C(O)C1CSC2(CCCN(Cc3ccccc3)C2)N1 (stereo not given)	-17.7
CC1OC(n2cc(Cl)c(=O)[nH]c2=O)C=C(OC(=O)c2ccccc2)C1=O (stereo not given)	-18.6
O=[N+]([O-])c1ccc(S(=O)(=O)c2ccc(NCN3CCCCC3)cc2)cc1	25.1
O=[N+]([O-])C1C2C=CC(C2)[C@H]1c1ccco1 (stereo not given in full)	-7.85
Cc1cc(N(CCC#N)CCC#N)ccc1/C=C1N=C(/C=C\c2ccccc2)N(c2ccc(C(=O)O)cc2)C\1=O	-3.65
COc1cc(OC)c(NC(N)=O)cc1Cl	2.3
CN(C)CCOc1ccccn1	9.45
COC(=O)NN=C1C(C)(C)C(=O)C1(C)C	-20.7
CCC1OC(=O)CC(O)C(C)C(OC2OC(C)CC(N(C)C)C2O)C(CC=O)CC(C)C(=O)/C=C/C2(C)OC2C1C (stereo not given)	-6.9
COc1ccc(S(=O)c2coc3ccccc3c2=O)cc1 (stereo not given)	32.4
O=C(O)c1cccc(S(=O)(=O)NCCO)c1	-11.3
CC1C=CCCC1COC(=O)C(=O)OCC1CC=CCC1C (stereo not given)	32.7

SMILES	growth inhibition [%]
CCCCC(=O)Nc1ccc(Cl)cc1	18.2
CC(=O)CC1CCCC1	19.4
CCN(c1ccccc1)c1nsc(Cl)n1	-3.25
c1ccc(CSCCc2ccncc2)cc1	16.4
C[n+]1ccsn1	-0.7
CC(C)CC(C)(CC(C)C)C(=O)O	9.95
CN(C)c1ccccc1CC(=O)Nc1ccccc1	-12.6
CC(C)(C)OC(=O)CN1C(=O)CCC1=O	6.25
CCN(CC)C(=O)C1(C)NS(=O)(=O)c2ccccc2C1=O (stereo not given)	-7.05
CC(=O)CC(C)(C)NNC(N)=S	1.45
C/C=C/C1N(C)CCCN1C	-2
COc1ccc(N2C(=O)C3c4[nH]c5ccccc5c4C4CCCCCCC4C3C2=O)cc1 (stereo not given)	50.1
CC(C)C1N=C(N)N=C(N)N1c1ccc(Cl)c(Cl)c1 (stereo not given)	17.4
CC(NC(=O)c1ccc(C(C[N+](=O)[O-])SCCC(=O)O)cc1)C(=O)O (stereo not given)	18.9
Ic1ccccn1	15.3
COc1cc2nc(C)oc(=O)c2cc1OC	19.1
N#CC1(C#N)CC1(C#N)C#N	7.9
Cc1cc(N=Cc2c(CO)cnc(C)c2O)c(N=Cc2c(CO)cnc(C)c2O)cc1C.[Zn]	5.9
Cn1nc2c(c1-c1cccnc1)CCCc1ccccc1-2	10.1
COC(=O)C(C(=O)C(=O)Nc1ccc([N+](=O)[O-])cc1)c1nc2ccc([N+](=O)[O-])cc2[nH]c1=O (stereo not given)	8.95

Experiment: NCI Yeast Anticancer Drug Screen. Data for the mec2-1 strain (AID 157)
Conditions: S. cerevisiae mec2-1 strain, at 50.0 µM, stronger effect = higher value
Method in brief: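 Compounds were applied to mec2-1 yeast cells. Their growth was then compared with that of vehicle-treated cultures to give growth inhibition.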

SMILES	growth inhibition [%]
C[N+]1(C)CCOC(O)(c2ccccc2)C1 (stereo not given)	-34
O=C(CCc1n[nH]c(=S)o1)Nc1ccccc1	17.4
COc1ccc(/C=C\c2cccc(Cl)c2)cc1	-25.1
N#CSCc1c(Cl)c(Cl)c(CSC#N)c(Cl)c1Cl	-7.15
Nc1ncnc2c1ccn2C1OC2COP(=O)(O)OC2C1O (stereo not given)	-31.4
CCc1ccc(/C(C#N)=C/c2cccc3ccccc23)cc1	-11.1
CCOC(=O)c1c(O)nc2sc3ccccc3n2c1=O	12.7
COC(=O)C(CCc1ccc([N+](=O)[O-])cc1)(CCc1ccc([N+](=O)[O-])cc1)C(C)=O	-10
O=C(O)C1CSC2(CCCN(Cc3ccccc3)C2)N1 (stereo not given)	-29.4
CC1OC(n2cc(Cl)c(=O)[nH]c2=O)C=C(OC(=O)c2ccccc2)C1=O (stereo not given)	-27.4
O=[N+]([O-])c1ccc(S(=O)(=O)c2ccc(NCN3CCCCC3)cc2)cc1	6.2
O=[N+]([O-])C1C2C=CC(C2)[C@H]1c1ccco1 (stereo not given in full)	-15.2
Cc1cc(N(CCC#N)CCC#N)ccc1/C=C1N=C(/C=C\c2ccccc2)N(c2ccc(C(=O)O)cc2)C\1=O	-45.5
COc1cc(OC)c(NC(N)=O)cc1Cl	-35
CN(C)CCOc1ccccn1	-27.4
COC(=O)NN=C1C(C)(C)C(=O)C1(C)C	-21.8
CCC1OC(=O)CC(O)C(C)C(OC2OC(C)CC(N(C)C)C2O)C(CC=O)CC(C)C(=O)/C=C/C2(C)OC2C1C (stereo not given)	-7.55
COc1ccc(S(=O)c2coc3ccccc3c2=O)cc1 (stereo not given)	-9.05
O=C(O)c1cccc(S(=O)(=O)NCCO)c1	-8.25
CC1C=CCCC1COC(=O)C(=O)OCC1CC=CCC1C (stereo not given)	0.15

SMILES	growth inhibition [%]
CCCCC(=O)Nc1ccc(Cl)cc1	7.8
CC(=O)CC1CCCC1	0.6
CCN(c1ccccc1)c1nsc(Cl)n1	-10.8
c1ccc(CSCCc2ccncc2)cc1	-13.6
C[n+]1ccsn1	3.05
CC(C)CC(C)(CC(C)C)C(=O)O	-7.75
CN(C)c1ccccc1CC(=O)Nc1ccccc1	4.45
CC(C)(C)OC(=O)CN1C(=O)CCC1=O	8.65
CCN(CC)C(=O)C1(C)NS(=O)(=O)c2ccccc2C1=O (stereo not given)	10.1
CC(=O)CC(C)(C)NNC(N)=S	0.7
C/C=C/C1N(C)CCCN1C	-7.55
COc1ccc(N2C(=O)C3c4[nH]c5ccccc5c4C4CCCCCCC4C3C2=O)cc1 (stereo not given)	25.9
CC(C)C1N=C(N)N=C(N)N1c1ccc(Cl)c(Cl)c1 (stereo not given)	10.1
CC(NC(=O)c1ccc(C(C[N+](=O)[O-])SCCC(=O)O)cc1)C(=O)O (stereo not given)	7.2
Ic1ccccn1	-11.3
COc1cc2nc(C)oc(=O)c2cc1OC	-16.8
N#CC1(C#N)CC1(C#N)C#N	16.4
Cc1cc(N=Cc2c(CO)cnc(C)c2O)c(N=Cc2c(CO)cnc(C)c2O)cc1C.[Zn]	-8
Cn1nc2c(c1-c1cccnc1)CCCc1ccccc1-2	24.6
COC(=O)C(C(=O)C(=O)Nc1ccc([N+](=O)[O-])cc1)c1nc2ccc([N+](=O)[O-])cc2[nH]c1=O (stereo not given)	-3.1
